Test results from ChEMBL document CHEMBL1961873, “Compounds: GSK PKIS; Assays: Nanosyn kinase panel” (2012).

How the values were obtained:
[1] = target: RAC-alpha serine/threonine-protein kinase (Homo sapiens) (UniProt P31749); details: at 0.1 µM
[2] = target: RAC-alpha serine/threonine-protein kinase (Homo sapiens) (UniProt P31749); details: at 1 µM
[3] = target: RAC-beta serine/threonine-protein kinase (Homo sapiens) (UniProt P31751); details: at 0.1 µM
[4] = target: RAC-beta serine/threonine-protein kinase (Homo sapiens) (UniProt P31751); details: at 1 µM
[5] = target: RAC-gamma serine/threonine-protein kinase (Homo sapiens) (UniProt Q9Y243); details: at 0.1 µM
Sequence of RAC-gamma serine/threonine-protein kinase (Homo sapiens) (Q9Y243 whole entry): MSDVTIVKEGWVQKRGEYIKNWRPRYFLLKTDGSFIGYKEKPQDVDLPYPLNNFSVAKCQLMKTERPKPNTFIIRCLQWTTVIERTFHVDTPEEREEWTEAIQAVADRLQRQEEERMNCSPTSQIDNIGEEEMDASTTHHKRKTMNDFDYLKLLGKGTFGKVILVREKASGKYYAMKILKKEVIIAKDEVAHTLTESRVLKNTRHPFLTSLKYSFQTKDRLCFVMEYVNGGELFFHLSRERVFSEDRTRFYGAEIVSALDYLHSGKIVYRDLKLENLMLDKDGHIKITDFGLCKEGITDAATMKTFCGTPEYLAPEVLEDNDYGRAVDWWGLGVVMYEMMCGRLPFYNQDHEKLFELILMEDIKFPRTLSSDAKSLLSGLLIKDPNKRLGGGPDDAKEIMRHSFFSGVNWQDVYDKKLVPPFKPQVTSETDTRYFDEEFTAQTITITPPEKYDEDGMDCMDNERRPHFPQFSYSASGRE

[6] = target: RAC-gamma serine/threonine-protein kinase (Homo sapiens) (UniProt Q9Y243); details: at 1 µM
[7] = target: G protein-coupled receptor kinase 6 (Homo sapiens) (UniProt P43250); details: at 0.1 µM
Sequence of G protein-coupled receptor kinase 6 (Homo sapiens) (P43250 whole entry, looked up): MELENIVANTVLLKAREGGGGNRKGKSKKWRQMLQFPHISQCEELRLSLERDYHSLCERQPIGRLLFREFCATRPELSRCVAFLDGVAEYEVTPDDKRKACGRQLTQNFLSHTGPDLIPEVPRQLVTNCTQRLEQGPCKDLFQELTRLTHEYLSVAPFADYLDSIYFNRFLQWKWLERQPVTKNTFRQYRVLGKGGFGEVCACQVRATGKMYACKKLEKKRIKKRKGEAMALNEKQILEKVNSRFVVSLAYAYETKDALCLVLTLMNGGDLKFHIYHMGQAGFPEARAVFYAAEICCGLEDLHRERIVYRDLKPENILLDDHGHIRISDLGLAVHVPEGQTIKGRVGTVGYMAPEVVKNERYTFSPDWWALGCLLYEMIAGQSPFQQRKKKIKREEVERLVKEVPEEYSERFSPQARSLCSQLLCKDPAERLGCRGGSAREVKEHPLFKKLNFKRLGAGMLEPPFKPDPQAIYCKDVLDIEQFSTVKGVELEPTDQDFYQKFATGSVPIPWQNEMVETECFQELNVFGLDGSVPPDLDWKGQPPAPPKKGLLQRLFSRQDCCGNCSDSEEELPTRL

[8] = target: G protein-coupled receptor kinase 6 (Homo sapiens) (UniProt P43250); details: at 1 µM
[9] = target: T1, Rhodopsin kinase GRK7 (Homo sapiens) (UniProt Q8WTQ7); details: at 0.1 µM
T1 sequence (whole entry): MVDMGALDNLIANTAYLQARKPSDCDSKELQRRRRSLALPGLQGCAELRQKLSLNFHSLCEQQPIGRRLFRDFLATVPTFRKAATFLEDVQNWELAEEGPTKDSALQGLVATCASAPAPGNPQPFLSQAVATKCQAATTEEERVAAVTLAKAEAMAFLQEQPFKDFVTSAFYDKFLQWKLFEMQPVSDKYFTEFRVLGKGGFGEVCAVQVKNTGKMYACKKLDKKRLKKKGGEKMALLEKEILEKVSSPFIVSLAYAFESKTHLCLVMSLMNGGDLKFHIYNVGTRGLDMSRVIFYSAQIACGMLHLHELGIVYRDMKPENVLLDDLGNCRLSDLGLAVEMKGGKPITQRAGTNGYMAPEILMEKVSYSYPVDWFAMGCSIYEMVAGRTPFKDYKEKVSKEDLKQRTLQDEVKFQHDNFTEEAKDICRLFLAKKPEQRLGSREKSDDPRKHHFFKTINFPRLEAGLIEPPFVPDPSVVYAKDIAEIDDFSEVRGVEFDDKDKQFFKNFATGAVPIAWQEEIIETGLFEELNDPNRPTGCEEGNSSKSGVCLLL

[10] = target: T1, Rhodopsin kinase GRK7 (Homo sapiens); details: at 1 µM
[11] = target: Serine/threonine-protein kinase MRCK alpha (Homo sapiens) (UniProt Q5VT25); details: at 0.1 µM
[12] = target: Serine/threonine-protein kinase MRCK alpha (Homo sapiens) (UniProt Q5VT25); details: at 1 µM
[13] = target: Serine/threonine-protein kinase MRCK beta (Homo sapiens) (UniProt Q9Y5S2); details: at 0.1 µM
Sequence of Serine/threonine-protein kinase MRCK beta (Homo sapiens) (Q9Y5S2 whole entry): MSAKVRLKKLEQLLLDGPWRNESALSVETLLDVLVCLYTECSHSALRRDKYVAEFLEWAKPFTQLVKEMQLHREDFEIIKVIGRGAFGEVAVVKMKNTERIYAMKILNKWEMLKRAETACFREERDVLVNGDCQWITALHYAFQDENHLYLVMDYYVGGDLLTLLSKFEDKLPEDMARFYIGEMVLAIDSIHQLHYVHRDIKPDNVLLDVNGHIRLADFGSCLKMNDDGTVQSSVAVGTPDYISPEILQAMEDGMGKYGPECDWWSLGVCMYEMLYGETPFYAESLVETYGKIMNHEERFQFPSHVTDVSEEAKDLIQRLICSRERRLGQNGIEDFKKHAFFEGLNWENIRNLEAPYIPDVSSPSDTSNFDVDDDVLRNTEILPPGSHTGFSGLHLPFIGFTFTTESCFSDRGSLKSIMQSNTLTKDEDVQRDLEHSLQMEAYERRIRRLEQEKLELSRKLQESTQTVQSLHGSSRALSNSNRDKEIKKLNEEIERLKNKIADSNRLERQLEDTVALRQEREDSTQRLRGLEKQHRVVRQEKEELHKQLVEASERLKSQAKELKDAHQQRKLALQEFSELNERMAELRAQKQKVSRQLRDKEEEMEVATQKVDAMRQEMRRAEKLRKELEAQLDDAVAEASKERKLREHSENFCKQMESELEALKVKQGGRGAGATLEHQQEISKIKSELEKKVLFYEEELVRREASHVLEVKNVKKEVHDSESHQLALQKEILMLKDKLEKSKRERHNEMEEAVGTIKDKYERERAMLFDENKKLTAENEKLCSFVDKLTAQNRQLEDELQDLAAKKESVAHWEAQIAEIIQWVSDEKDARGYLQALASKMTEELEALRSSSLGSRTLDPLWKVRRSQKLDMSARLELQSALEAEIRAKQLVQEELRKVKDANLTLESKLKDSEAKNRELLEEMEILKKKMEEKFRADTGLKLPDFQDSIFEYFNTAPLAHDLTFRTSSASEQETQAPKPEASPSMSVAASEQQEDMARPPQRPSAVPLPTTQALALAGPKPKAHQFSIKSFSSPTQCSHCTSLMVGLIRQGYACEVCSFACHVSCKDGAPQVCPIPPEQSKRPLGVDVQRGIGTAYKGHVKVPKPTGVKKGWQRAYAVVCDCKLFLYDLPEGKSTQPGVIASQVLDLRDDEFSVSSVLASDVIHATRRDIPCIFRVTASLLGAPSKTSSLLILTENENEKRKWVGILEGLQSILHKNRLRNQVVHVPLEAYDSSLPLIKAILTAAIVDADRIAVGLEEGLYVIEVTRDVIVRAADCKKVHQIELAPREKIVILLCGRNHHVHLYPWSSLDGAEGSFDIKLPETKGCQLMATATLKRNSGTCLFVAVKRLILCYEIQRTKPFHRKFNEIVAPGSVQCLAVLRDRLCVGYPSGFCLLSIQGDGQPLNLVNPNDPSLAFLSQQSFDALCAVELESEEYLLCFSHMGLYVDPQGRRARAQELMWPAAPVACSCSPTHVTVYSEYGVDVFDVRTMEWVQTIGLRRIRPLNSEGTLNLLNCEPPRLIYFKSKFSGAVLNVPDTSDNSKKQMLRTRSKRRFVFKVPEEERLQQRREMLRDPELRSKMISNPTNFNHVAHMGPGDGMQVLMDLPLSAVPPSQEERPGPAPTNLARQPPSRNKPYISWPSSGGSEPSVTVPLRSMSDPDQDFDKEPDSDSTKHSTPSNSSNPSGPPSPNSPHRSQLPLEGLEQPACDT

[14] = target: Serine/threonine-protein kinase MRCK beta (Homo sapiens) (UniProt Q9Y5S2); details: at 1 µM
[15] = target: Ribosomal protein S6 kinase alpha-5 (Homo sapiens) (UniProt O75582); details: at 0.1 µM
Sequence of Ribosomal protein S6 kinase alpha-5 (Homo sapiens) (O75582 whole entry, looked up): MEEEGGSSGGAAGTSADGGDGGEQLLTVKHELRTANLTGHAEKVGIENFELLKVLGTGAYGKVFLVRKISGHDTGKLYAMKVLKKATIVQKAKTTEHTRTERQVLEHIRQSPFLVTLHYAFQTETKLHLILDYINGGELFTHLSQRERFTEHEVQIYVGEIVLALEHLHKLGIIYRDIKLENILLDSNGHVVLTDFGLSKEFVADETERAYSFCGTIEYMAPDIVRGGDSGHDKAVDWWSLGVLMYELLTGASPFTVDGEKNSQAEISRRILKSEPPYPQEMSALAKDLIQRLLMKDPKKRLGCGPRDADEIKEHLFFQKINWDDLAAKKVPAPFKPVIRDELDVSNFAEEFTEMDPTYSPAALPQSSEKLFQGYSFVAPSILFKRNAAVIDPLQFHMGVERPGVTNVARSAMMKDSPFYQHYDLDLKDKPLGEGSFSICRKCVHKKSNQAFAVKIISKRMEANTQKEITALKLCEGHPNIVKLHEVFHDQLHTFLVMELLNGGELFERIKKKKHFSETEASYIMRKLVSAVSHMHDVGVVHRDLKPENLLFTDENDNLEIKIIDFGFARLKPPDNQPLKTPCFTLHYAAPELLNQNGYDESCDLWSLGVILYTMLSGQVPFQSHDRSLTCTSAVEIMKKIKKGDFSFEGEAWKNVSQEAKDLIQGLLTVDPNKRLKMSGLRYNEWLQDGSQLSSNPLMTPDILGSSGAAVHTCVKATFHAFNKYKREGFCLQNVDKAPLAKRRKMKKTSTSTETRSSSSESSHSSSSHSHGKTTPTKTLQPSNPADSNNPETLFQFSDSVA

[16] = target: Ribosomal protein S6 kinase alpha-5 (Homo sapiens) (UniProt O75582); details: at 1 µM
[17] = target: Ribosomal protein S6 kinase alpha-4 (Homo sapiens) (UniProt O75676); details: at 0.1 µM
Sequence of Ribosomal protein S6 kinase alpha-4 (Homo sapiens) (O75676 whole entry, looked up): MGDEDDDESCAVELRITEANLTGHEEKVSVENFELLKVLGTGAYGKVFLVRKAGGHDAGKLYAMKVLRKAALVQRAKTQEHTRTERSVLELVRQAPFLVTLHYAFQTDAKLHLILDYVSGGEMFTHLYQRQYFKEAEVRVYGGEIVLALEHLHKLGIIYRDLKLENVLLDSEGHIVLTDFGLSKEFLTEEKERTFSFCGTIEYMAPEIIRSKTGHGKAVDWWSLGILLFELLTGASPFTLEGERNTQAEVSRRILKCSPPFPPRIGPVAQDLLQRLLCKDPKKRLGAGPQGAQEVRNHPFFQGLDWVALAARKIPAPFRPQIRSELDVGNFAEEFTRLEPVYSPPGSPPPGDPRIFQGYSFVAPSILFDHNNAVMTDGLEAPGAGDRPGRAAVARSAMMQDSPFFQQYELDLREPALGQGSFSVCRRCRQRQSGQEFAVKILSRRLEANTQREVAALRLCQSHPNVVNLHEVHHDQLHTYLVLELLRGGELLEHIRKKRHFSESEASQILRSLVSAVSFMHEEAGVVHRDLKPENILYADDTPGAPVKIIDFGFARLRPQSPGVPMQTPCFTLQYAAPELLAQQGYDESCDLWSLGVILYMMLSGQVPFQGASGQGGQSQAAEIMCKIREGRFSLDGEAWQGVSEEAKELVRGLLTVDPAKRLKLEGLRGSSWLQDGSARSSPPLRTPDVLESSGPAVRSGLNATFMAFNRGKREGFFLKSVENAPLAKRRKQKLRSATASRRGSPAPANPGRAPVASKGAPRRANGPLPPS

[18] = target: Ribosomal protein S6 kinase alpha-4 (Homo sapiens) (UniProt O75676); details: at 1 µM
[19] = target: Ribosomal protein S6 kinase beta-1 (Homo sapiens) (UniProt P23443); details: at 0.1 µM
Sequence of Ribosomal protein S6 kinase beta-1 (Homo sapiens) (P23443 whole entry, looked up): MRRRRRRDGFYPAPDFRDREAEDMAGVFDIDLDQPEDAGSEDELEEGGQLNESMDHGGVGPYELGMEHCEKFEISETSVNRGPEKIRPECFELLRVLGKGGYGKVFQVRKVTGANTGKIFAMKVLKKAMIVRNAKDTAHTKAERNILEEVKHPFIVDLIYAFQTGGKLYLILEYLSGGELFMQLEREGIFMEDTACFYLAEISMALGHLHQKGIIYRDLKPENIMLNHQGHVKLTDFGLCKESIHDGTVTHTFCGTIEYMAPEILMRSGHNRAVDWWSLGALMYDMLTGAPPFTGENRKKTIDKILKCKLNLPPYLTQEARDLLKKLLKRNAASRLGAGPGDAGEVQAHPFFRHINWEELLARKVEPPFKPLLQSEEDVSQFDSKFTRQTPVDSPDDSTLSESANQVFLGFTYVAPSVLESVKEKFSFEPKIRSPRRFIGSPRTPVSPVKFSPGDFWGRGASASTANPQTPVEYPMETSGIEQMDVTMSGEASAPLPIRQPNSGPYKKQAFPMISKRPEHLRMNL

[20] = target: Ribosomal protein S6 kinase beta-1 (Homo sapiens) (UniProt P23443); details: at 1 µM

SMILES | inhibition [1] | inhibition [2] | inhibition [3] | inhibition [4] | inhibition [5] | inhibition [6] | inhibition [7] | inhibition [8] | inhibition [9] | inhibition [10] | inhibition [11] | inhibition [12] | inhibition [13] | inhibition [14] | inhibition [15] | inhibition [16] | inhibition [17] | inhibition [18] | inhibition [19] | inhibition [20]
COc1ccc2cc(-c3c(-c4ccncc4)nc(-c4ccc(S(C)(=O)=O)cc4C)n3C)ccc2c1 | 1.8% | 1.99% | 2.93% | 2.26% | 2.8% | 4.98% | 5.87% | 8.14% | 4.36% | 8.69% | 0.29% | 1.6% | 2.15% | 1.98% | 3.82% | 5.44% | 7.21% | 9.9% | 1.75% | 3.34%
NCc1ccc(-n2c(-c3nonc3N)nc3cnccc32)cc1 | 3.84% | 15.8% | 3.5% | 15.1% | 1.72% | 20.5% | 5.51% | 7.31% | 9.11% | 15.5% | 43.4% | 90.6% | 59.8% | 83.5% | 54.7% | 78.7% | 20.1% | 63.3% | 21.3% | 69.9%
COc1cc(C)c(N(C)C(=O)CN(C)C)cc1Nc1nc(Nc2cccc(F)c2C(N)=O)c2cc[nH]c2n1 | -1.91% | -1.8% | -3.1% | -2.1% | -2.47% | -1.39% | 3.68% | 17.8% | -0.46% | -6.16% | 0.58% | 0.78% | 1.08% | 1.21% | 1.09% | 0.49% | 1.07% | 2.79% | 2.18% | 1.42%
CN1CCN(CCCNc2nc3ccc(Oc4ccc(NC(=O)Nc5cc(C(F)(F)F)ccc5F)cc4)cc3[nH]2)CC1 | -3.71% | -3.59% | -3.19% | -0.85% | -3.05% | -2.98% | 0.32% | -5.54% | 1.12% | -3.95% | 1.76% | -0.74% | 2.45% | 2.84% | 1.13% | -0.08% | 1.93% | 2.99% | 1.14% | 4.19%
O=C(Nc1n[nH]c2cc(-c3cc(F)ccc3F)ccc12)C1CC1 | 0.77% | 0.09% | 1.23% | 1.89% | 1.03% | 2.68% | 2.61% | 3.76% | 1.22% | 6.2% | -0.78% | -3.13% | -0.23% | -0.47% | 1.91% | 1.12% | 1.8% | 3.08% | 1.01% | 1.58%
C[C@@H](Oc1cc(-n2cnc3ccc(OCC4CCN(C)CC4)cc32)sc1C(N)=O)c1ccccc1Cl | 0.75% | 0.38% | 1.73% | 2.79% | 0.98% | 3.81% | 4.28% | 9.48% | 10.8% | 9.71% | 3.98% | 9.1% | 1.18% | 1.35% | 4.97% | 7.75% | 3.23% | 7.58% | 2.88% | 6.79%
COc1cc(N2CCN(C(C)C)CC2)ccc1Nc1nc(Nc2ccc(F)cc2C(=O)NC[C@@H](O)CO)c2cc[nH]c2n1 | -3.58% | -2.63% | 0.2% | -1.3% | -2.3% | -1.37% | 9.59% | 13% | 5.2% | 13.3% | -0.84% | 3.26% | -0.21% | -1.04% | 2.19% | 2.99% | 3.14% | 4.18% | 1.29% | 2.5%
FC(F)(F)c1cccc(Nc2nccc(-c3cnn4nc(-c5ccccc5)ccc34)n2)c1 | 0.83% | 0.65% | 0.62% | 1.58% | 0.22% | -2.03% | -2.23% | -0.87% | 4.12% | 6.07% | -4.69% | -0.12% | 0.14% | 0.03% | 1.36% | 0.17% | 1.71% | 0.86% | 1.59% | 0.67%
CN(C)c1ccc2c(c1)/C(=C/Nc1ccc(S(N)(=O)=O)cc1)C(=O)N2 | 0.14% | -0.46% | 0.75% | 1.06% | 2.06% | 1.85% | 3.15% | 5.15% | 0.97% | 8.73% | 0.22% | 4.01% | 1.12% | 2.85% | 3.06% | 4.05% | 1.96% | 3.55% | 0.19% | 3.09%
CN(c1ccc(NC(=O)Nc2c(Cl)cccc2Cl)cc1)c1ccnc(Nc2cccc(CS(C)(=O)=O)c2)n1 | 0.48% | 1.09% | 0.5% | 2.1% | 3.21% | -0.15% | 3.24% | 3.8% | 3.79% | 1.55% | 1.56% | 2.97% | 0.43% | 0.92% | 2.92% | 4.25% | 2.24% | 4.1% | -1.3% | 2.4%
O=C(Nc1ccc(Oc2ccc3[nH]c(NC(=O)c4ccccc4)nc3c2)cc1)Nc1cc(C(F)(F)F)ccc1F | -0.2% | 1.04% | 1.71% | 1.18% | 1.05% | 1.51% | 2.58% | 4.7% | 0.51% | -2.78% | -0.69% | 1% | -0.31% | -0.22% | 4.16% | 5.67% | 2.16% | 3.01% | 5.73% | 36.4%
COc1cc(Nc2ncc(-c3ccccc3)o2)cc(OC)c1OC | -1.72% | -1.61% | -2.18% | -1.88% | -1.76% | 1.14% | -1.02% | -0.02% | 3.87% | -9.33% | 2.53% | 3.73% | 0.08% | 0.86% | 0.23% | 0.82% | -1.71% | 0.02% | -0.45% | 3.55%
O=C1NC(=O)C(c2cccc(Cl)c2)=C1Nc1ccc(Cl)c(C(=O)O)c1 | 0.08% | 1.15% | 1.52% | 0.7% | 1.61% | 0.58% | 4.67% | 8.66% | 13.2% | 9.31% | 1.43% | 4.38% | 0.15% | -0.05% | 3.03% | 2.1% | 2.51% | 2.85% | 0.51% | 1.96%
O=C(Nc1n[nH]c2nc(-c3ccc(O)cc3)c(Br)cc12)C1CC1 | 0.84% | 2.07% | 2.21% | 3.12% | 3.32% | 12.5% | 11.6% | 32.6% | 5.77% | 17.4% | 1.56% | 13.5% | 1.77% | 15.5% | 5.22% | 13.6% | 2.78% | 6.3% | 2.07% | 6.85%
COc1ccc(C2=C(N3CCc4ccccc43)C(=O)NC2=O)cc1 | 0.6% | 0.96% | 2.65% | 1.87% | 1.01% | 2.72% | 8.72% | 8.49% | 27.9% | 20.3% | -0.56% | -0.21% | 1.1% | 0.12% | 4.26% | 3.53% | 2.26% | 3.24% | 1.91% | 3.41%
C#Cc1cccc(Nc2ncnc3ccc(OCCCCNCCS(C)(=O)=O)cc23)c1 | -2.83% | -3.06% | -0.89% | -2.09% | -1.57% | -0.78% | 7.52% | 6.6% | 4.84% | 8.97% | -0.05% | 7.35% | 0.55% | 1.44% | 2.74% | 1.8% | 3.12% | 3.4% | 2.59% | 3.29%
COc1cc(Nc2ncc3c(C)nc(-c4cccc(C(F)(F)F)c4)n3n2)cc(OC)c1OC | 0.55% | 0.77% | 1.62% | 1.52% | 1.12% | 1.21% | 1.33% | 4.77% | 3.66% | 6.59% | -0.66% | 4.12% | -1.16% | -0.4% | 2.79% | 5.2% | 2.89% | 8.48% | 2.17% | 5.51%
Clc1ccc(CNc2nccc(-c3cnn4ncccc34)n2)cc1 | 0.58% | 0.44% | 0.17% | -0.27% | 2.1% | 1.14% | 5.42% | 1.78% | 1.36% | -5.11% | 0% | 2.46% | -1.16% | 0.3% | 6.95% | 7.87% | 1.14% | 1.71% | 1.82% | 2.04%
NC(=O)c1cc(-c2ccc(F)cc2)cc(-c2ccncc2)c1N | 0.92% | 1.2% | 1.95% | 2.01% | 2.01% | 4.31% | 5.99% | 6.88% | 2.49% | 11.1% | -1.04% | -1.25% | -1.54% | -2.26% | 2.2% | 1.39% | 2.03% | 2.52% | 1.5% | 2.24%
